# Screens: PubChem BioAssay, National Center for Advancing Translational Sciences (NCATS)
# PI4K2A inh – inhibitors of human PI4K2A; purified PI4K2A, ADP-Glo luminescence, 1 h; active compounds read low; hit rate 0.13% among 420,000; activity change, negative = inhibition, % at 76.9 µM; Q9BTU6; AID 1346378; in the data active means activity change below about -50%; inconclusive means mostly about -30% to -49%
#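 PI4K2A activity was measured by ADP-Glo luminescence: enzyme (4 ug/mL stock) and phosphatidylinositol (1.2 mM stock) in Tris pH 7.5/MgCl2/EGTA/Triton X-100 buffer were reacted with ATP (300 microM stock) for one hour at ambient temperature.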
# PKM2 activator – activators of human pyruvate kinase M2; purified PKM2, Kinase-Glo ATP luminescence, activation; response scale: 0% is enzyme alone, no compound; Potency, µM (top dose mostly 57.5 µM), hits mostly activators; hit rate 0.34% among 260,000; further: nearly all actives have a fitted effect of over 55% in size
#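 Kinase-Glo luminescence reports ATP generated from ADP (0.1 mM) and PEP (0.5 mM) by purified hPK-M2 after 1 h at room temperature, pH 7.2 imidazole buffer; intermediate enzyme activity allows detecting inhibitors and activators.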
# TrxR1 substrate – rat thioredoxin reductase 1 substrate activity. O89049. purified TrxR1 substrate turnover, NADPH consumption readout. Potency, µM (top dose mostly 114 µM). hit rate 0.01% among 390,000. AID 588456; further: nearly all actives have a fitted effect of over 50% in size
# Target sequence (O89049 whole entry, looked up): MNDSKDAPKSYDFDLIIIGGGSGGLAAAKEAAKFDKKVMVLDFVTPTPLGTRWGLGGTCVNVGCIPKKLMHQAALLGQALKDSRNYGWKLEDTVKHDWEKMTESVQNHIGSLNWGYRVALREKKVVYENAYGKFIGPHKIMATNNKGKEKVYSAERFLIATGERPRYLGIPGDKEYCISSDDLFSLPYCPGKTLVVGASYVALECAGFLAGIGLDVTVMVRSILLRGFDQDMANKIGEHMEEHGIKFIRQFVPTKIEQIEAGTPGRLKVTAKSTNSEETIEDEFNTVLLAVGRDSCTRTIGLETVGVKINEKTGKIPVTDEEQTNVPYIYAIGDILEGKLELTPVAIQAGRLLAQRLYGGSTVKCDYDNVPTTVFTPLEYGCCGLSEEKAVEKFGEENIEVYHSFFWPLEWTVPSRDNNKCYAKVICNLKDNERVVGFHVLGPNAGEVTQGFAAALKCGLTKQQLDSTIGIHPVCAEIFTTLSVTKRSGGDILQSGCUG
#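 Rat TrxR1, dispensed at 90 nM, was prereduced with 400 uM NADPH (final) for 5 min at ~22 deg C, then incubated with compound 15 min before 400 uM selenite. A first-read NADPH fluorescence drop versus no-compound background flagged substrates.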
# GALK inh – blocks human galactokinase activity | hit rate 0.007% among 270,000 | P51570 | Purified GALK, Kinase-Glo residual ATP luminescence | Potency, µM (titrated, usually from 57.5 µM), hits mostly inhibitors
#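 Kinase-Glo Plus luminescence measured ATP left after a 1 h room-temperature reaction. The reaction used 5 nM GALK, 100 uM galactose and 35 uM ATP at pH 8.0 (20 mM HEPES, 5 mM MgCl2, 60 mM NaCl, 1 mM DTT, 0.01% BSA).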
# rTrxR1 inhibitor – blocks rat thioredoxin reductase 1. hit rate 1% among 390,000. O89049. Potency, µM (top dose mostly 114 µM), most hits filed as inhibitors. recombinant rTrxR1, NADPH fluorescence consumption, selenite substrate; further: nearly all actives have a fitted effect of over 65% in size
#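 Rat TrxR1 (90 nM in the dispensed reagent) was pre-reduced with 400 uM NADPH for 5 min at room temperature, then incubated with compound for 15 min. After 400 uM selenite was added, NADPH fluorescence (Ex 340/Em 450 nm) was followed for 8 min.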
# Hits are given with their value; . = inactive; ? = inconclusive; / = not tested or not shown; ! = a repeat was not active; [ ] = dose if it differs, or a comment. Most compounds without a hit are left out; they make up all but 1.2% or so of the library. Unless noted, the call rests on the fitted dose curve; in most records, active means well fitted curve in the direction sought with a large enough effect; inconclusive means small, poorly fitted or top-dose-only effect, or another doubt; inactive means no such curve, though single readings can be large; an effect the other way counts as inactive or inconclusive.
SMILES,PI4K2A inh,PKM2 activator,TrxR1 substrate,GALK inh,rTrxR1 inhibitor
N#CC1(NC(=O)CN2C(=O)c3ccccc3C2=O)CCCCC1,.,/,.,/,.
Nc1c(N2CCOCC2)cc(Cl)c2nonc12,-62,.,.,.,.
CCOc1ccc(CNC(=O)Cn2nc(C)c3nn(-c4ccc(Cl)cc4)c(C)c3c2=O)cc1OC,.,/,.,/,.
COc1ccc(/C=C2\C(=O)ON=C2c2ccccc2)cc1,.,/,.,.,14µM
COc1ccc(C(=O)CCS(=O)(=O)c2ccc(C)cc2)cc1OC,.,.,.,.,2.24µM
O=C1c2ccccc2NC(c2ccco2)N1O (stereo unspecified),.,.,.,.,39.8µM
CCOc1cccc(CNn2cnnc2)c1OCc1ccccc1Cl,.,.,.,.,.
CCCc1nc2ccccc2n1CC(O)COc1ccc(C(=O)OC)cc1 (stereo unspecified),.,/,.,/,.
Cc1cccc(N2CCN(S(=O)(=O)c3ccc(-c4cc(C(F)(F)F)on4)s3)CC2)c1C,.,/,.,/,.
Cc1ccc(-c2csc3nc(C)n(-n4c(C)ccc4C)c(=O)c23)o1,.,14µM,.,.,18µM
C/C=C/C=C\C(=O)Nc1cccc(C2=NOC3(C2)C[C@H](C(N)=O)N(C(=O)CC#N)C3)c1 (stereo partly specified),?,20µM,.,.,22µM
COc1ccccc1Cn1c(CNS(=O)(=O)c2c(C)cc(C)cc2C)nc2cccnc21,.,/,.,/,.
COc1cccc(-c2n[nH]c(=S)n2Cc2ccco2)c1,?,.,.,.,40µM
CCCCN1C(=O)CC(Sc2ccccc2C(=O)O)C1=O (stereo unspecified),.,.,.,.,16µM
CCOC(=O)C1(C)C(C(=O)OC)=C(c2ccc(OC)cc2)c2ccccc2N1C(=O)OC (stereo unspecified),.,/,.,/,40µM
Oc1c(C(c2ccccn2)N2CCC(Cc3ccccc3)CC2)cc(Cl)c2cccnc12 (stereo unspecified),.,.,.,.,.
O=C(CSc1nc2ccccc2nc1Cc1ccc(Cl)cc1)N1CCN(c2ccccc2F)CC1,.,/,.,/,.
COc1cc(/C=C2\C(C)=C(C#N)c3nc(N)c(C#N)c(C)c32)ccc1OCC(=O)O,.,.,.,.,31.6µM
CCC1(O)C(=O)OCc2c1cc1n(c2=O)Cc2cc3c(N)cccc3nc2-1 (stereo unspecified),.,/,.[11.4 µM],/,.[11.4 µM]
Cc1ccc(OCC(=O)NCC(=O)OCc2cc(=O)n3nc(C(C)C)sc3n2)cc1,.,/,.,/,.
O=C1OC(Nc2nc3ccccc3s2)c2ccccc21 (stereo unspecified),.,.,.,.,.
Cc1oc(-c2ccc3c(c2)OCCO3)cc1C(=O)O,-75,.,.,.,.
Nc1ccccc1SC(CC(=O)c1ccccc1)c1ccccc1 (stereo unspecified),.,/,/,/,/
C/C=C\C=C/C(=O)Nc1cccc(C2=NOC3(C2)C[C@H](C(N)=O)N(C(=O)c2ccc(OC)cc2)C3)c1 (stereo partly specified),.,14µM,.,.,?
Cn1cnc([N+](=O)[O-])c1Oc1cccc2ccccc12,.,.,.,.,8.91µM
SMILES,PI4K2A inh,PKM2 activator,TrxR1 substrate,GALK inh,rTrxR1 inhibitor
CCOC(=O)C1CCN(S(=O)(=O)c2cc3c4c(c2)CC(=O)N4CCC3)CC1,.,/,.,/,.
CCOC(=O)c1c(NC(=S)Nc2ccccc2)sc2c1CC(C)(C)SC2,.,.,.,.,?
CCC1Sc2ccc(S(=O)(=O)CCC(=O)NCc3ccc(C)o3)cc2NC1=O (stereo unspecified),.,/,.,.,50µM
Cc1ccc(CSc2nc3ccc(NC(=O)CC(C)C)cc3s2)cc1,.,/,.,/,.
Cc1ccc(-c2nc(CS(=O)CC(=O)NC3CCC(C)CC3)c(C)o2)cc1 (stereo unspecified),.,.,.,.,16µM
O=S(=O)(Nc1cccnc1)c1cccc2ccccc12,/,/,.,/,.[0.457 µM]
COC(=O)C1=C(C)N(CCc2ccccc2)C(=O)/C1=C\c1ccco1,.,.,.,.,?
CCC/C=C1/CCCOC(C(=O)NCc2ccc(C)o2)(C(F)(F)F)C1 (stereo unspecified),.,/,.,/,13µM
CCOC(=O)C1(Cc2cccc(OC)c2)CCCN(C(=O)c2ccc(OC)o2)C1 (stereo unspecified),.,.,.,.,50.1µM
